Drawing on PubChem BioAssay (NCI), this text covers growth inhibition for eight molecules.

The nature of test [1]: NCI Yeast Anticancer Drug Screen. Data for the rad50 strain (AID 155).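 Also: 0% = growth of vehicle-only cultures of the same strain.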 To be noted: S. cerevisiae rad50 strain growth inhibition, stronger effect = higher value. In outline: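 Relative growth inhibition (compound vs vehicle) was measured in yeast with a defined repair-gene alteration.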
Test [2] is described as follows: NCI Yeast Anticancer Drug Screen. Data for the mec2-1 strain (AID 157). To be noted: S. cerevisiae mec2-1 strain, stronger effect = higher value. In outline: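 Mutant yeast (mec2-1) grown with compound; growth inhibition relative to vehicle control reported.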
A short description of test [3]: NCI Yeast Anticancer Drug Screen. Data for the sgs1 mgt1 strain (AID 161).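 Also: 0% = growth of cultures given vehicle only.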 To be noted: S. cerevisiae sgs1 mgt1 strain, stronger effect = higher value. In outline: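 Growth of a repair-deficient yeast mutant was monitored after compound treatment and expressed as inhibition relative to vehicle-treated cultures.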
Test [4] is described as follows: NCI Yeast Anticancer Drug Screen. Data for the cln2 rad14 strain (AID 165).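 Also: 0% = growth equal to vehicle treated cultures.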 To be noted: S. cerevisiae cln2 rad14 strain, stronger effect = higher value. In outline: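 Readout is yeast growth inhibition versus vehicle-treated controls, using a strain with cln2 and rad14 alterations exposed to compound.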
Test [5] can be described thus: NCI Yeast Anticancer Drug Screen. Data for the bub3 strain (AID 167). To be noted: S. cerevisiae bub3 mutant strain, stronger effect = higher value. In outline:
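Screening used yeast with an engineered genetic alteration affecting cell cycle control. Compound-exposed cultures were compared with vehicle cultures, and reduced growth was taken as inhibition.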

The nature of test [6]: NCI Yeast Anticancer Drug Screen. Data for the mlh1 rad18 strain (AID 175). To be noted: S. cerevisiae mlh1 rad18 strain growth inhibition, stronger effect = higher value. In outline: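 Genetically defined yeast (DNA repair-deficient) exposed to compounds; growth inhibition determined relative to vehicle.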
Where [7] appears, read: at 5.0 µM (retest, dose inferred, filed as 0.5).
Where [8] appears, read: at 50.0 µM (retest, dose inferred, filed as 5.0).

Values joined by “and” are separate entries in the source; they are usually repeats but may differ in a detail not shown here. Identical values can stand only once. About 79,000 compounds went through this panel and 15% of them were active in at least one assay; those are over-represented in the sample as a whole. Where a structure was tested more than once in an assay, its records may differ in their call. Active and inactive are the calls of the source. Rule as the data show it: active = growth inhibition above about 70%; inactive = the rest.

Take `c1ccc2c(c1)CC1=C(O2)c2ccccc2OC1`: the growth inhibition was -2% (inactive) in test [1] (setting [7]); 48% (inactive) in test [1] (setting [8]); 37.5% (inactive) in test [1] (at 50.0 µM); 2% (inactive) in test [2] (setting [7]); 78% (active) in test [2] (setting [8]); 39.5% (inactive) in test [2] (at 50.0 µM). Besides, the growth inhibition in test [3] (setting [7]) is 5% (inactive); in test [3] (setting [8]) it was 76% (active); in test [3] (at 50.0 µM), 42.7% (inactive); in test [4] (setting [7]), -3% (inactive); in test [4] (setting [8]), 22% (inactive); in test [4] (at 50.0 µM), 46.1% (inactive). Further, the growth inhibition was 4% (inactive) in test [5] (setting [7]); 80% (active) in test [5] (setting [8]); 53% (inactive) in test [5] (at 50.0 µM); 6% (inactive) in test [6] (setting [7]); 89% (active) in test [6] (setting [8]); 92.1% (active) in test [6] (at 50.0 µM).
Turning to `CN(C)CCC(=O)c1cccc([N+](=O)[O-])c1`, the growth inhibition in test [1] (setting [7]) was 10% (inactive); in test [1] (setting [8]), 85% (active); in test [1] (at 50.0 µM), 39.3% (inactive) and 83.9% (active); in test [2] (setting [7]), 13% (inactive); in test [2] (setting [8]), 87% (active); in test [2] (at 50.0 µM), 4.1% (inactive) and 88.5% (active). The growth inhibition is 12% (inactive) in test [3] (setting [7]); 89% (active) in test [3] (setting [8]); 11.4% (inactive) and 96% (active) in test [3] (at 50.0 µM); 7% (inactive) in test [4] (setting [7]); 71% (active) in test [4] (setting [8]); 31.4% (inactive) and 34.9% (inactive) in test [4] (at 50.0 µM). For the same molecule, the growth inhibition in test [5] (setting [7]) was 2% (inactive); in test [5] (setting [8]), 92% (active); in test [5] (at 50.0 µM) it was 14.5% (inactive) and 90.2% (active); in test [6] (setting [7]), 11% (inactive); in test [6] (setting [8]), 96% (active); in test [6] (at 50.0 µM), 33.4% (inactive) and 96.8% (active).
On to `c1cc2c3c(cccc3c1)-c1cnccc1-2`, for which the growth inhibition in test [1] (setting [7]) is 31% (inactive); in test [1] (setting [8]), 54% (inactive); in test [1] (at 50.0 µM), 91.1% (active); in test [2] (setting [7]), 36% (inactive); in test [2] (setting [8]) it was 84% (active); in test [2] (at 50.0 µM) it was 92.7% (active). For the same molecule, the growth inhibition in test [3] (setting [7]) was -6% (inactive); in test [3] (setting [8]), 97% (active); in test [3] (at 50.0 µM), 92.9% (active); in test [4] (setting [7]), 48% (inactive); in test [4] (setting [8]) it was 97% (active); in test [4] (at 50.0 µM), 90.8% (active). The growth inhibition was 16% (inactive) in test [5] (setting [7]); 98% (active) in test [5] (setting [8]); 92.3% (active) in test [5] (at 50.0 µM); 35% (inactive) in test [6] (setting [7]); 73% (active) in test [6] (setting [8]); 91.8% (active) in test [6] (at 50.0 µM).
As for `Clc1cc(Cl)c(Cl)nn1`, the growth inhibition is 13% (inactive) in test [1] (setting [7]); 83% (active) in test [1] (setting [8]); 59.6% (inactive) and 86% (active) in test [1] (at 50.0 µM); 3% (inactive) in test [2] (setting [7]); 38% (inactive) in test [2] (setting [8]); 2.1% (inactive) and 44.9% (inactive) in test [2] (at 50.0 µM). In addition, the growth inhibition in test [3] (setting [7]) was -1% (inactive); in test [3] (setting [8]) it was 24% (inactive); in test [3] (at 50.0 µM), 3.1% (inactive) and 15.5% (inactive); in test [4] (setting [7]), -8% (inactive); in test [4] (setting [8]) it was 25% (inactive); in test [4] (at 50.0 µM), -7.45% (inactive) and 16.4% (inactive). The growth inhibition in test [5] (setting [7]) is 6% (inactive); in test [5] (setting [8]) it was 48% (inactive); in test [5] (at 50.0 µM) it was 18.6% (inactive) and 60.8% (inactive); in test [6] (setting [7]) it was 1% (inactive); in test [6] (setting [8]), 45% (inactive); in test [6] (at 50.0 µM), 15.8% (inactive) and 25% (inactive).
For the molecule `C/C(=N\O)c1cc(Br)cc([N+](=O)[O-])c1O`, the growth inhibition was 1% (inactive) in test [1] (setting [7]); 14% (inactive) in test [1] (setting [8]); 6.45% (inactive) in test [1] (at 50.0 µM); 7% (inactive) in test [2] (setting [7]); 35% (inactive) in test [2] (setting [8]); 4.15% (inactive) in test [2] (at 50.0 µM). The growth inhibition in test [3] (setting [7]) was 3% (inactive); in test [3] (setting [8]) it was 27% (inactive); in test [3] (at 50.0 µM), 4.95% (inactive); in test [4] (setting [7]), 13% (inactive); in test [4] (setting [8]), 11% (inactive); in test [4] (at 50.0 µM), 39% (inactive). The growth inhibition in test [5] (setting [7]) is 4% (inactive); in test [5] (setting [8]), 10% (inactive); in test [5] (at 50.0 µM), 8.3% (inactive); in test [6] (setting [7]), 5% (inactive); in test [6] (setting [8]) it was 25% (inactive); in test [6] (at 50.0 µM), 14.8% (inactive).
Turning to `CC(C)(Cc1nocc1C(C)(C)CC#N)c1cc(CC(C)(C)C2(C)OCCO2)no1`, the growth inhibition in test [1] (setting [7]) is -4% (inactive); in test [1] (setting [8]), 0% (inactive); in test [1] (at 50.0 µM) it was -9.6% (inactive); in test [2] (setting [7]) it was 0% (inactive); in test [2] (setting [8]), -1% (inactive); in test [2] (at 50.0 µM), 9.45% (inactive). Further, the growth inhibition in test [3] (setting [7]) is -8% (inactive); in test [3] (setting [8]) it was 1% (inactive); in test [3] (at 50.0 µM) it was -7.8% (inactive); in test [4] (setting [7]), 2% (inactive); in test [4] (setting [8]), -6% (inactive); in test [4] (at 50.0 µM), 25.3% (inactive). Also, the growth inhibition in test [5] (setting [7]) is -7% (inactive); in test [5] (setting [8]), -6% (inactive); in test [5] (at 50.0 µM), -47.8% (inactive); in test [6] (setting [7]) it was -3% (inactive); in test [6] (setting [8]) it was -4% (inactive); in test [6] (at 50.0 µM), -9.8% (inactive).
Take `CCc1[nH]c(=O)nc(N)c1-c1ccc(N2CCCCC2)c([N+](=O)[O-])c1`: the growth inhibition in test [1] (setting [7]) was -11% (inactive); in test [1] (setting [8]), -25% (inactive); in test [1] (at 50.0 µM), 89.8% (active); in test [2] (setting [7]) it was -23% (inactive); in test [2] (setting [8]), 1% (inactive); in test [2] (at 50.0 µM), 86.8% (active). In addition, the growth inhibition is 0% (inactive) in test [3] (setting [7]); -6% (inactive) in test [3] (setting [8]); 90.8% (active) in test [3] (at 50.0 µM); -31% (inactive) in test [4] (setting [7]); -25% (inactive) in test [4] (setting [8]); 70.8% (active) in test [4] (at 50.0 µM). Moreover, the growth inhibition in test [5] (setting [7]) was -25% (inactive); in test [5] (setting [8]), -32% (inactive); in test [5] (at 50.0 µM), 71.4% (active); in test [6] (setting [7]) it was -22% (inactive); in test [6] (setting [8]), -12% (inactive); in test [6] (at 50.0 µM), 90.8% (active).
Consider `CCN(CC)CCNc1nc(NCCN(CC)CC)c2nc(-c3ccccc3)c(-c3ccccc3)nc2n1`, for which the growth inhibition in test [1] (setting [7]) was 91% (active); in test [1] (setting [8]), 98% (active); in test [1] (at 50.0 µM), 98.8% (active); in test [2] (setting [7]) it was 84% (active); in test [2] (setting [8]), 98% (active); in test [2] (at 50.0 µM) it was 98.2% (active). Moreover, the growth inhibition in test [3] (setting [7]) is 95% (active); in test [3] (setting [8]) it was 99% (active); in test [3] (at 50.0 µM), 98.8% (active); in test [4] (setting [7]) it was 76% (active); in test [4] (setting [8]), 97% (active); in test [4] (at 50.0 µM), 98% (active). Besides, the growth inhibition in test [5] (setting [7]) is 92% (active); in test [5] (setting [8]) it was 98% (active); in test [5] (at 50.0 µM) it was 98% (active); in test [6] (setting [7]) it was 92% (active); in test [6] (setting [8]) it was 98% (active); in test [6] (at 50.0 µM), 98.4% (active).
